Source: PubChem (National Center for Advancing Translational Sciences (NCATS))
Sampled rows, rich in hits. Any-hit rate of the full collection: about 1.3%.
Pin1 inh: inhibitors of human Pin1. Q13526. Pin1 FP peptide displacement, HiFluor488, 10 min. Potency, µM (series often up to 115 µM), for inactives: at the top dose activity, negative = inhibition, most hits filed as inhibitors. hit rate 0.009% among 390,000; active = well fitted inhibition curve with a large enough effect in the polarisation, with a control signal flat, not every such curve was filed as active; inconclusive = small, poorly fitted or top-dose-only effect, or effect the other way, or a change in a side signal; inactive = no such curve, though single readings can be large or run the other way; the % refers to the polarisation; note: potency is the fitted concentration of half-maximal effect
Giardia killer: Giardia lamblia killing. Giardia lamblia trophozoite viability. activity change, % at 7.66 µM, hits read low. hit rate 0.15% among 340,000; in the data active = activity change below about -80%; inconclusive = between about -30% and that limit;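 note: parasites exposed to compound for two days anaerobically before the ATP read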
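ATP-content bioluminescence gauges trophozoite survival. Cells (100/well) receive compound and incubate anaerobically for 48 hrs at 37 deg C; detection reagent follows for 15-30 min at room temperature.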
KAT2A inh: inhibitors of human GCN5L2 histone acetyltransferase. Q92830. hit rate 0.21% among 390,000. Potency, µM (series often up to 58.9 µM), without a hit: top-dose activity change, negative = inhibition, actives largely listed as inhibitors. GCN5L2 HAT assay, ThioGlo1 CoA-SH fluorescence; note: potency is the fitted concentration of half-maximal effect
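ThioGlo1-coupled HAT assay: 20nM GCN5L2, 70uM acetyl-CoA, 75uM H3(1-25) peptide, pH 7.5. Fluorescence read at 340/540nm at start and after 20 min at room temperature.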
GALK inhibitor: inhibitors of human galactokinase; Potency, µM (titrated, usually from 57.5 µM), inactives show top-dose activity change, negative = inhibition, most hits filed as inhibitors; hit rate 0.007% among 270,000; AID 1868; Purified GALK, Kinase-Glo residual ATP luminescence; P51570; note: potency is the fitted concentration of half-maximal effect
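5 nM enzyme, 35 uM ATP, 100 uM galactose, 20 mM HEPES pH8.0, 5 mM MgCl2; 1 h RT; residual ATP by Kinase-Glo Plus luminescence, qHTS format.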
TrxR1 inh: rat TrxR1 inhibition | O89049 | recombinant rTrxR1, NADPH fluorescence consumption, selenite substrate | Potency, µM (top dose mostly 114 µM), for inactives: top-dose activity change, negative = inhibition, most hits filed as inhibitors | hit rate 1% among 390,000 | AID 588453; note: potency is the fitted concentration of half-maximal effect; nearly all actives have a fitted effect of over 65% in size
Target sequence (O89049 whole entry, looked up): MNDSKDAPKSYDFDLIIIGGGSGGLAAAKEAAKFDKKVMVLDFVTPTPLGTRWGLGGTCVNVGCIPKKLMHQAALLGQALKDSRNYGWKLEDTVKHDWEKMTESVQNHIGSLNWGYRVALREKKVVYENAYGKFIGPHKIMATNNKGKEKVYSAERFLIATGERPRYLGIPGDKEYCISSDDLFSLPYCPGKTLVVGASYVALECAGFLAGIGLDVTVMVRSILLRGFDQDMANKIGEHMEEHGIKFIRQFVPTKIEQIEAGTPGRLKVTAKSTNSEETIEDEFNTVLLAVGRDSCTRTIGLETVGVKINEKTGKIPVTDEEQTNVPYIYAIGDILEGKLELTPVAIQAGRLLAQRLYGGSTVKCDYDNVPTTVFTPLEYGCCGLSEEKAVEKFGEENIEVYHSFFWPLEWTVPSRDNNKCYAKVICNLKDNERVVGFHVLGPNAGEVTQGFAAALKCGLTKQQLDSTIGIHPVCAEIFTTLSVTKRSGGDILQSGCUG
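Rat TrxR1 (90 nM in the dispensed reagent) was pre-reduced with 400 uM NADPH for 5 min at room temperature, then incubated with compound for 15 min. After 400 uM selenite was added, NADPH fluorescence (Ex 340/Em 450 nm) was followed for 8 min.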
TrxR1 substrate: is turned over as a substrate by rat TrxR1. O89049. purified TrxR1 substrate turnover, NADPH consumption readout. Potency, µM (top dose mostly 114 µM), for the others: at the highest dose activity change, negative = substrate turnover. hit rate 0.01% among 390,000; note: potency is the fitted concentration of half-maximal effect; nearly all actives have a fitted effect of over 50% in size
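Rat TrxR1, dispensed at 90 nM, was prereduced with 400 uM NADPH (final) for 5 min at ~22 deg C, then incubated with compound 15 min before 400 uM selenite. A first-read NADPH fluorescence drop versus no-compound background flagged substrates.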
* hit, by the source's call; ? = inconclusive; / = not tested or not shown; ! = a repeat was not active; [ ] = remark or other dose. Unless noted, calls come from the whole dose curve; as a rule, active = well fitted curve in the direction sought with a large enough effect; inconclusive = small, poorly fitted or top-dose-only effect, or another doubt; inactive = no such curve, though single readings can be large; an effect the other way counts as inactive or inconclusive. % is set by controls: 0 for no effect and ±100 for the full control effect.

SMILES	Pin1 inh	Giardia killer	KAT2A inh	GALK inhibitor	TrxR1 inh	TrxR1 substrate
CCOc1ccc(-c2cc(C(=O)O)c3ccccc3n2)cc1	-5%	-83*	-22%	1%	14%	375%
O=C(OCC#CCSc1nnc(-c2cccc3ccccc23)o1)c1cc2ccccc2s1	2%	/	/	/	/	/
O=C(C(Cl)c1ccccc1)N1CCCC1 (stereo not given)	-5%	-12	0%	10%	20µM*	6%[57.1 µM]
Cc1ccc(S(=O)(=O)ON2C(=O)c3ccccc3C2=O)c(C)c1	-3%	1	-2%	0%	3.5µM*	51%
O=C(Nc1ccc(Nc2ccccc2)cc1)c1ccc(Cl)cc1	-3%	10	/	/	21%	4%
OC(CN1C2=NCCN2c2ccccc21)c1ccccc1 (stereo not given)	6%	23	-2%	-3%	2%	2%
O=c1c2ccccc2sn1-c1ccccc1	-2%	-3	1µM*	-5%	228%[57.1 µM]	-17%[57.1 µM]
O=C(CCl)Nc1cc(-c2ccccc2)nn1-c1ccccc1	12%	7	-6%	-5%	22µM*	2%
Cc1cc2c(C)cc(=O)[nH]c2cc1NC(=O)CCl	6%	3	-3%	4%	20µM*	2%
COc1ccccc1CNC(=O)c1c(O)nc2c(C)cccn2c1=O	-1%	/	0%	/	0%	0%
COc1ccc(C2=Nn3c(nnc3-c3ccccc3Cl)SC2)cc1OC1CCCC1	15%	-3	-19%	/	7.1µM*	-11%
O=C(NC(=S)Nc1ccc(N2CCCCC2)cc1)c1ccco1	-1%	-12	-7%	-4%	?	-3%
COc1cccc(NC(=O)CCN2C(=O)c3ccccc3Sc3ncccc32)c1	-3%	13	-6%	-3%	71µM*	-2%
CCOC(=O)C(C)CC(C)C(=O)N1CCOCCOCCN(C(=O)C(C)CC(C)C(=O)OCC)CCOCC1 (stereo not given)	-1%	2	22%	1%	9%	7%
CN1C(=O)C2C=CC1C1C(=O)N(c3ccccc3)C(=O)C21 (stereo not given)	-2%	-2	-6%	1%	16%	7%
O=C1C2C3C=CC(C4CC34)C2C(=O)N1/N=C/c1ccc(-c2ccc(F)cc2[N+](=O)[O-])o1 (stereo not given)	-4%	-4	-4%	-2%	-11%	-8%
COc1ccc(C2=CC(=O)C[C@H](c3ccc(OC)cc3)C2)cc1	0%	-9	-6%	/	20%[57.1 µM]	-1%[57.1 µM]
CC1CCCCN1C(=O)COC(=O)CSc1ccc(C(N)=O)cc1[N+](=O)[O-] (stereo not given)	-1%	-12	/	/	13%[57.1 µM]	6%[57.1 µM]
CC1CCCC(NC(=O)c2cccs2)C1C (stereo not given)	5%	3	2%	/	21%	2%
COC(=O)c1ccccc1NC(=O)c1nc(S(=O)(=O)Cc2ccccc2)ncc1Cl	-7%	11	-18%	-4%	8.9µM*	8%
CCOC(=O)CNC(=O)CSc1nnc(NC(=O)c2ccc3c(c2)OCO3)s1	12%	?	1%	0%	-12%	1%
COc1ccc(/C=C/c2cc(C(=O)O)c3ccccc3n2)cc1	?	-93*	-25%	/	-14%	41%
Cc1cc(C)c2oc(-c3ccc(Cl)c(NC(=O)c4cccs4)c3)nc2c1	5%	/	1%	/	15%	14%[11.4 µM]
Cc1cccc[n+]1CCCCCCCCCC[n+]1ccccc1C	-1%	0	-6%	5%	16%	10%[57.1 µM]
O=C(COc1ccc(F)cc1)Nc1ccccc1OCc1cc(=O)n2ccccc2n1	-2%	/	-7%	/	24%[57.1 µM]	1%[57.1 µM]
Cc1c(P(=S)(c2ccccc2)c2ccccc2)c2ccccc2n1C(=O)NCc1ccc(F)cc1	-2%	/	/	/	/	/
O=C(O)CCc1ccc(-c2ccccc2)n1-c1ccc(C(=O)O)cc1	?	27	-3%	3%	79µM*	5%
Cc1ccc(C(=O)Nc2ccc3ncccc3c2)cc1	-8%	-85*	-1%	/	21%	8%
FC(F)(F)C1=Nc2cccc3cccc(c23)N1	/	-4	6.3µM*	/	40µM*	-4%
CCCCOc1ccc(C(=O)NCC(=O)NC2CCCCC2)cc1	4%	-6	-7%	/	31%	-2%
